Bioassay records as filed in PubChem BioAssay.
Most compounds without a hit are left out; they make up all but 6.7% or so of the library.
BoNT A protease = BoNT/A light chain protease inhibitors, primary screen, biochemical, flow cytometry, MLPCN library; inhibition, % at 10 µM; Botulinum neurotoxin type A light chain protease (Clostridium botulinum A str. ATCC 3502); hit rate 0.17% among 360,000; multiplex microsphere protease substrate cleavage; AID 588499, 2011; also: plate controls were buffer without enzyme for full effect and enzyme alone for no effect
BoNT-F LC inh = BoNT/F light chain protease inhibitors, primary screen, biochemical, flow cytometry, MLPCN library. Botulinum neurotoxin type F light chain protease (Clostridium botulinum). Multiplex microsphere protease cleavage assay. inhibition, % at 10 µM. hit rate 0.22% among 360,000. AID 588497, 2011; in the data active = inhibition above about 35%, passing the limit was not always enough; inconclusive = no clear call, values can overlap the other calls; also: plate controls were buffer without enzyme for full effect and enzyme alone for no effect
Anthrax LF inh2 = Bacillus anthracis LF protease inhibitors, primary screen, biochemical, multiplex microsphere, MLPCN library. Lethal factor (Bacillus anthracis), P15917. multiplex microsphere protease cleavage assay. inhibition, % at 10 µM. hit rate 0.12% among 360,000. AID 588501, 2011; also: plate controls were buffer without enzyme for full effect and enzyme alone for no effect
Autofluor counter = flagged as autofluorescent in microsphere protease counterscreen. compound autofluorescence counterscreen, microsphere flow cytometry; hits give high values. fluorescence intensity (test concentration not listed). hit rate 3.1% among 360,000; in the data active = fluorescence intensity above about 16000; inconclusive = no clear call, values can overlap the other calls
Mtb FBA inh = Mtb FBA enzyme inhibitors, primary screen, biochemical, fluorescence, strain H37Rv. purified M. tuberculosis FBA, fluorescence read-out. inhibition, % at 1 µM. hit rate 2.3% among 360,000; in the data active = inhibition above about 27%;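 also: 0% = vehicle and 100% = reference inhibitor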
Target sequence (P9WQA3 whole entry, looked up): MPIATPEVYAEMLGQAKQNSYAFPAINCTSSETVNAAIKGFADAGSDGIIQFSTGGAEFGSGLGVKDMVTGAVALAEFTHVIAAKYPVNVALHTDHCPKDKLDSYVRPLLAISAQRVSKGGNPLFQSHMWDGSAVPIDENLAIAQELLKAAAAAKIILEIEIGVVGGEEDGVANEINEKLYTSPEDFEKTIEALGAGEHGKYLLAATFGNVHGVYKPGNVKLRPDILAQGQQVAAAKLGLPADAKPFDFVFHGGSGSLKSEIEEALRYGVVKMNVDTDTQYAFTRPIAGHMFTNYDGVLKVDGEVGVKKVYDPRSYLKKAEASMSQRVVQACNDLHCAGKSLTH
GDH-TPI counter-1 = GDH-TPI coupling enzyme inhibitors, primary screen, artefact control for M. tuberculosis FBA inhibitor project, biochemical, absorbance, full deck. GDH-TPI coupled enzyme counterscreen, NADH absorbance. inhibition, % at 4.8 µM. hit rate 1.2% among 360,000; in the data active = inhibition above about 30%;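 also: 0% = DMSO wells and 100% = wells lacking the enzyme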
Mtb FBA inh conf = M. tuberculosis aldolase blockers, biochemical, fluorescence, strain H37Rv, confirmation | shares compounds with Mtb FBA inh | AID 651616, 2012 | purified M. tuberculosis FBA, fluorescence read-out | hit rate 78% among 5,600 | inhibition, % at 1 µM; in the data active = inhibition above about 27%;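 also: 0% = vehicle wells and 100% = reference inhibitor wells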
GDH-TPI counter-2 = GDH-TPI coupling enzyme inhibitors, artefact control for M. tuberculosis FBA inhibitor project, biochemical, fluorescence, high throughput. shares compounds with Mtb FBA inh. GDH-TPI coupled enzyme counterscreen. inhibition, % at 1 µM. hit rate 81% among 5,600; in the data active = inhibition above about 10%
The depositor's hits bear a star; ? = inconclusive; . = no result given; + = active, no number. Rule as the data show it, unless noted: active = inhibition above about 30%; inconclusive = no clear call, values can overlap the other calls; inactive = below that.

SMILES	BoNT A protease	BoNT-F LC inh	Anthrax LF inh2	Autofluor counter	Mtb FBA inh	GDH-TPI counter-1	Mtb FBA inh conf	GDH-TPI counter-2
CCN(CC)C(=O)[C@H]1C[C@H](CC(=O)NCCc2ccccn2)C(=O)N2CCc3c([nH]c4cc(-c5ccco5)ccc34)[C@]12C	0	-2	3	2970	40*	9	52*	44*
CC(C)N(C(=O)[C@H]1C[C@H](CC(=O)NCc2ccco2)C(=O)N2CCc3c([nH]c4cc(-c5ccco5)ccc34)[C@]12C)C(C)C	-1	-6	-8	3734	21	3	.	.
C=CCNC(=O)c1ccc2nc(-c3ccccc3)c(-c3ccccc3)nc2c1	2	-14	1	3442	32*	10	+	175*
CC1CCCC(C)N1NC(=S)Nc1ccc(OC(F)F)cc1 (stereo unspecified)	0	0	-3	2174	55*	8	60*	53*
CC(OC(=O)C1CC1)C(=O)Nc1cc(Cl)cc(Cl)c1 (stereo unspecified)	0	-10	-1	3104	0	7	.	.
CC1CN(C2CCN(S(=O)(=O)c3ccccc3)CC2)CC(C)O1 (stereo unspecified)	4	0	4	7570	0	2	.	.
Cc1c(C)n2c(SCC(=O)NC3CCCCC3)nnc2[nH]c1=O	0	5	-2	5438	32*	4	-3	-4
COc1ccc(CNC(=O)C[C@H]2C[C@H](C(=O)N3CCCCC3)[C@@]3(C)c4[nH]c5cc(-c6ccco6)ccc5c4CCN3C2=O)cc1OC	0	-4	-8	3888	28*	10	79*	56*
Cc1cc(C)c2nc(C(F)(F)F)c(C#N)c(N)c2c1	0	-1	-3	3232	1	11	.	.
CCC(C(=O)OCC(=O)Nc1ccc(C(N)=O)cc1)c1ccccc1 (stereo unspecified)	-1	0	-2	2033	3	5	.	.
O=C1C2CCCN2C(c2cccnc2)N1c1ccc(Cl)c(Cl)c1 (stereo unspecified)	0	-2	8	6544	0	3	.	.
Cc1ccnn1-c1ccc(C(=O)NCc2ccccc2CN2CCOCC2)cc1	0	-2	-2	3422	58*	4	+	+
CCOCc1nnc(NC(=O)c2cc(Cl)ccc2OC)s1	0	-1	-5	3541	1	13	.	.
CC(Oc1ccc2c3c(c(=O)oc2c1)CCCC3)C(=O)NCc1ccncc1 (stereo unspecified)	1	7	2	5155	51*	-6	7	-3
Cc1cc(=O)oc2cc(OCC(=O)N3CCCC3)c(Cl)cc12	-1	-2	-6	7741	31*	0	13	24*
CCC(=O)NC(=S)Nc1ccc(NC(=O)COc2ccccc2)cc1	0	-5	0	2492	-3	1	.	.
CC(=O)Oc1ccc(-c2cc3ccccc3oc2=O)cc1	.	.	.	.	75*	37*	+	+
Cc1ccc(C(=O)Nn2c(N)c(S(=O)(=O)c3ccc(C)cc3)c3nc4ccccc4nc32)cc1	1	4	?	7509	65*	35*	76*	52*
CCOC(=O)NC(Nc1nnc(C)s1)(C(=O)OCC)C(F)(F)F (stereo unspecified)	0	-2	-4	3871	0	-6	.	.
CCCNC(=O)NCCc1ccncc1	-1	-1	-3	3769	4	-2	.	.
C/C=C/C(=O)OCC(=O)Nc1cc([N+](=O)[O-])ccc1Cl	0	-2	-2	2100	0	5	.	.
Cc1ccc(S(=O)(=O)c2c(N)n(NC(=O)c3ccccc3C)c3nc4ccccc4nc23)cc1	0	-2	0	22674*	39*	9	193*	143*
CN(C)CCNC(=O)c1cccc2[nH]c(-c3ccncc3)nc12	-1	-7	0	3535	35*	12	22	20*
N#Cc1nc(-c2ccccc2)oc1NCCCn1ccnc1	-1	9	-2	4638	100*	11	139*	89*
COc1ccccc1N(CC(O)Cn1c2ccccc2c2ccccc21)S(=O)(=O)c1ccccc1 (stereo unspecified)	0	-2	0	2173	1	5	.	.
SMILES	BoNT A protease	BoNT-F LC inh	Anthrax LF inh2	Autofluor counter	Mtb FBA inh	GDH-TPI counter-1	Mtb FBA inh conf	GDH-TPI counter-2
CCOC(=O)Nc1nnc(-c2ccccc2OC)s1	0	-19	-3	2849	42*	11	137*	98*
Cc1cc(OCC(=O)NCCc2ccc(S(N)(=O)=O)cc2)c2c(C)cc(=O)oc2c1	-1	-5	2	6194	67*	-6	120*	97*
ClC1(Cl)CC1CSc1nc2ccccc2[nH]1 (stereo unspecified)	0	-3	-6	4428	33*	0	88*	85*
C=CCCCCCCCCc1nc(=S)[nH][nH]1	0	-12	-1	2728	3	3	.	.
COc1ccccc1N1CCN(C(=O)COc2cc(C)cc3oc(=O)cc(C)c23)CC1	-3	1	-3	4907	5	4	.	.
NC(N)=NCCCC(NC(=O)c1ccccc1)C(=O)Nc1ccc([N+](=O)[O-])cc1 (stereo unspecified)	0	-11	1	5565	-4	18	.	.
COc1ccc2oc(=O)c(C(=O)NCc3ccco3)cc2c1	1	0	-6	5034	65*	20	-2	-5
COC(=O)c1cc(C(=O)NCCCN2CCOCC2)cc([N+](=O)[O-])c1	-1	-9	-2	2725	0	3	.	.
COc1cc(S(C)=O)ccc1-c1nc2ncccc2[nH]1 (stereo unspecified)	0	-9	-6	5061	55*	32*	90*	72*
Cc1ccc(Cn2c(CN3CCN(C(=O)c4ccco4)CC3)nc3c2c(=O)n(C)c(=O)n3C)cc1	-1	-2	-1	9861	2	0	.	.
COc1ccc(C(=O)NCCCN2CCCC2=O)cc1	-1	-12	-5	4029	5	3	.	.
CCOC(=O)N1CCN(C(=O)c2ccc3nc(-c4ccccc4)c(-c4ccccc4)nc3c2)CC1	-1	3	-4	4328	35*	25	99*	67*
C=CCn1c2ccccc2c(=O)c2cc(C#Cc3cc(OC)cc(OC)c3)ccc21	16	-2	20	3299	56*	31*	10	7
COc1ccccc1N(CC(=O)NCCSCc1cccc(C)c1)S(=O)(=O)c1ccccc1	-4	5	-5	6385	1	0	.	.
Cc1nnc(SCC(=O)Nc2nc3ccccc3s2)n(N)c1=O	1	3	0	9666	0	-7	.	.
